From PubChem BioAssay
Active and inactive are the calls of the source. Unless noted, no rule for the calls is given here.

How the values were obtained:
[1] = HepG2 liver cancer cell viability effects, profiling panel, resazurin fluorescence, 24 h, PK04 Diversity Set (AID 1172); settings: higher = more signal
[2] = basal S. cerevisiae growth modulation, no modifier, primary screen, OD600, strain BY4716, 24 h, basal condition (AID 1173); settings: OD600, 24 h, higher = more signal, called active from +8 up or from −8 down
[3] = MM1S myeloma cell viability, profiling panel, resazurin fluorescence, basal, 24 h, PK04 Diversity Set (AID 1174); settings: higher = more signal, called active from +8 up or from −8 down;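 also: MM1S multiple myeloma cell line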
[4] = molecular target: Dihydroorotate dehydrogenase (quinone), mitochondrial (Plasmodium falciparum (isolate 3D7)) (UniProt Q08210); test: PfDHODH enzyme inhibitors, primary screen, biochemical, C-terminal His tag, absorbance 600 nm (AID 1175); settings: DCIP absorbance 600 nm, higher = more signal, called active from +8 up or from −8 down;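 also: recombinant parasite enzyme with a five histidine tag at its C terminus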
[5] = P. aeruginosa biofilm formation inhibitors, primary screen, strain PAO1, LB-PBS medium, absorbance 600 nm (AID 1176); settings: P. aeruginosa PAO1 growth/biofilm, A600, 12 h; higher = more signal
[6] = S. cerevisiae RM11-1a growth modifiers, primary screen, strain RM11-1a, OD600, basal, 24 h (AID 1177); settings: OD600, 24 h, higher = more signal, called active from +8 up or from −8 down;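 also: cultures grown under basal conditions with no added stressor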
[7] = E. coli acrAB mutant growth effects, primary screen, E. coli filamentation inducers, strain DRC39, OD650, 24 h (AID 1178); settings: higher = more signal, called active from +8 up or from −8 down;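 also: growth measured as culture turbidity by optical density at 650 nm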
[8] = E. coli acrAB mutant growth effects, primary screen, E. coli filamentation inducers, strain DRC39, OD650, 48 h (AID 1179);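 also: screen aims at cell division blockers that make cells filament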; settings: E. coli DRC39 delta-acrAB growth, higher = more signal, called active from +8 up or from −8 down
[9] = RPMI8226 myeloma cell viability, profiling panel, resazurin fluorescence, basal, 24 h, PK04 Diversity Set (AID 1180); settings: higher = more signal;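 also: RPMI8826 multiple myeloma cell line at 5000 cells per well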
[10] = molecular target: E3 ubiquitin-protein ligase XIAP (Homo sapiens) (UniProt P98170); test: XIAP binders, primary screen, biophysical, small-molecule microarray, fluorescence 635 nm (AID 1181); settings: small-molecule microarray binding, higher = more signal;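 also: score merges 667 nm emission and signal to noise over triplicate slides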
[11] = tested on: XIP peptide (Xip251-270) binding; test: small-molecule binders of XIP peptide, primary screen, biochemical, small-molecule microarray, fluorescence 635/667 nm, 0.1 µg/mL protein (AID 1182); settings: fluorescent protein binding, 635 nm, higher = more signal, called active from +8 up or from −8 down
XIP peptide (Xip251-270) = test: small-molecule binders of XIP peptide, primary screen, biochemical, small-molecule microarray, fluorescence 635/667 nm, 0.5 µg/mL protein (AID 1183); settings: small-molecule microarray binding, fluorescence 635 nm; higher = more signal
[12] = Plasmodium falciparum growth inhibition, primary screen, strain 3D7, DAPI fluorescence, 100 nL (AID 1184);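 also: parasites grown inside human red blood cells in medium with human serum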; settings: P. falciparum 3D7 growth, 3 d, higher = more signal
[13] = molecular target: Homeobox protein Hox-A13 (Mus musculus) (UniProt Q62424); test: inhibitors of HoxA13-DNA binding, primary screen, biochemical, fluorescence polarization, labeled oligonucleotide (AID 1185); settings: 15 min, higher = more signal, called active from +8 up or from −8 down
[14] = inhibitors of hydroxyurea-induced Chk1 phosphorylation, primary screen, imaging, HeLa, phospho-Chk1 antibody, percent positive cells (AID 1186); settings: hydroxyurea-induced phospho-Chk1 immunofluorescence imaging, higher = more signal
[15] = inhibitors of hydroxyurea-induced Chk1 phosphorylation, primary screen, imaging, HeLa, phospho-Chk1 nuclear intensity (AID 1187); settings: hydroxyurea-induced phospho-Chk1 immunofluorescence imaging, higher = more signal

Chain of Dihydroorotate dehydrogenase (quinone), mitochondrial (Plasmodium falciparum (isolate 3D7)) (Q08210 whole entry, looked up): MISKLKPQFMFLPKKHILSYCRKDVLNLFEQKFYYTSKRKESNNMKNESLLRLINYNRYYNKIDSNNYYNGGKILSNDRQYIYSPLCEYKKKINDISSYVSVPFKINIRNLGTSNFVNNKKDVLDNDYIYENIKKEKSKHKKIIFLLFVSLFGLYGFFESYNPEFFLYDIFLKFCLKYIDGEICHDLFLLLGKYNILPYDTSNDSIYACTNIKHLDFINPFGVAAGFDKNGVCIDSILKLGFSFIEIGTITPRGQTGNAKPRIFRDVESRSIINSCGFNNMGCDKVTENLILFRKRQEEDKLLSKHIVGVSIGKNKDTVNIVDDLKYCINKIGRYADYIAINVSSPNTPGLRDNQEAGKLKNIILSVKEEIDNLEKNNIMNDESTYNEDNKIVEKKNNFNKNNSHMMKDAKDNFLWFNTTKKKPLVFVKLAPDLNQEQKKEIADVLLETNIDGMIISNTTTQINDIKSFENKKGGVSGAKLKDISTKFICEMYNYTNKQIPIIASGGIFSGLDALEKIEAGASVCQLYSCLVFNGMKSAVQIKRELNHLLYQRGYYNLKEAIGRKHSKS
Chain of E3 ubiquitin-protein ligase XIAP (Homo sapiens) (P98170 whole entry, looked up): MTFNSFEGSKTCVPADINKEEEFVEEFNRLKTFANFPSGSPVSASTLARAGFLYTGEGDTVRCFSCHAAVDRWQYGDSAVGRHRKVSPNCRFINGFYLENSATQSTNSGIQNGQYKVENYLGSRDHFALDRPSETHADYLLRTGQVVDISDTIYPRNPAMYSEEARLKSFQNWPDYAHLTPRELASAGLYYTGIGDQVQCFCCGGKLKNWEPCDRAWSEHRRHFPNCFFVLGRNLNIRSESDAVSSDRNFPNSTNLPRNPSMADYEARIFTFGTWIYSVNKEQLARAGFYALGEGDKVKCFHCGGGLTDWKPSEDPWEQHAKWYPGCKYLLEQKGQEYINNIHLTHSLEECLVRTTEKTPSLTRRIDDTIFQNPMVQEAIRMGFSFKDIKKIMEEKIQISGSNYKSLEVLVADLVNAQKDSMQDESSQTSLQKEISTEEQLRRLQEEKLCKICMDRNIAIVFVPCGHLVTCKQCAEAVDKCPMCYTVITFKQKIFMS
Chain of Homeobox protein Hox-A13 (Mus musculus) (Q62424 whole entry, looked up): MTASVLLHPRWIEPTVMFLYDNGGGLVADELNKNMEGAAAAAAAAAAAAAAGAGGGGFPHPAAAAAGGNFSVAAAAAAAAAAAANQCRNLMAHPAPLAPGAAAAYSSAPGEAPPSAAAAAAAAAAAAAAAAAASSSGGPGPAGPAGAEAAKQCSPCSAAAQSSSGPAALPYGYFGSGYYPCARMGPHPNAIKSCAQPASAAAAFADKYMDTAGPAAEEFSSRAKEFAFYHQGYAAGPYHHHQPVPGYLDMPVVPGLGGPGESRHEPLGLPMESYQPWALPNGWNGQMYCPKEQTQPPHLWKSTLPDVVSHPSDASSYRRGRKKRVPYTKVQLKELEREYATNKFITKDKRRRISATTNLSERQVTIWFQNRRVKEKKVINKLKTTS

SMILES: COC(=O)[C@@]1(Cc2ccc(F)cc2)[C@H]2c3cc(C(=O)N4CCCC4)n(CCCNc4ncc(C(F)(F)F)cc4Cl)c3C[C@H]2CN1C(=O)c1ccccc1
- z-score [1]: -0.461
- z-score [2]: 2.05 (inactive)
- z-score [3]: -2.38 (inactive)
- composite z-score [4]: 0.308 (inactive)
- z-score [5]: 1.03 (inactive)
- z-score [6]: 1.65 (inactive)
- z-score [7]: -0.645 (inactive)
- z-score [8]: -0.681 (inactive)
- z-score [9]: -2.34
- composite z-score [10]: 0.426
- composite z-score [11]: 0.1 (inactive)
- composite z-score (XIP peptide (Xip251-270)): 0.716
- z-score [12]: -1.41
- z-score [13]: -4.2 (inactive)
- z-score [14]: 0.919 (inactive)
- z-score [15]: 0.259 (inactive)

SMILES: CCN(CC)c1ccc(N2CC=CC34O[C@@H]5C=CCCOC(=O)C5[C@H]3C(=O)N(CCCCCCO)[C@@H]4C2=O)cc1 (stereo not given in full)
- z-score [1]: 0.846
- z-score [2]: -1.04 (inactive)
- z-score [3]: 1.55 (inactive)
- composite z-score [4]: -0.324 (inactive)
- z-score [5]: 0.786 (inactive)
- z-score [6]: -1.31 (inactive)
- z-score [7]: 1.07 (inactive)
- z-score [8]: 0.534 (inactive)
- z-score [9]: 1.04
- composite z-score [10]: 0.127
- composite z-score [11]: 0.0059 (inactive)
- composite z-score (XIP peptide (Xip251-270)): 0.375
- z-score [12]: -0.459
- z-score [13]: -5.73 (inactive)
- z-score [14]: -0.43 (inactive)
- z-score [15]: 0.419 (inactive)

SMILES: O=C1N[C@@H](Cc2ccccc2)C(=O)N2[C@@H]1C[C@@H](C(=O)O)[C@H]2c1cccc(OCCO)c1
- z-score [1]: -1.6
- z-score [2]: 0.165 (inactive)
- z-score [3]: -0.0089 (inactive)
- composite z-score [4]: -2.58 (inactive)
- z-score [5]: 0.0499 (inactive)
- z-score [6]: 0.346 (inactive)
- z-score [7]: 0.395 (inactive)
- z-score [8]: 0.993 (inactive)
- z-score [9]: -0.277
- composite z-score [10]: -0.102
- composite z-score [11]: 0.779 (inactive)
- composite z-score (XIP peptide (Xip251-270)): 0.465
- z-score [12]: 0.193
- z-score [13]: -3.04 (inactive)
- z-score [14]: -0.22 (inactive)
- z-score [15]: 0.101 (inactive)

SMILES: CC(C)C(O)C1C=CC2C(=O)NC(=O)C2N1Nc1ccc(Cl)cc1Cl (stereo not given)
- z-score [1]: -1.29
- z-score [2]: -9.69 (active)
- z-score [3]: -1.59 (inactive)
- composite z-score [4]: 0.0813 (inactive)
- z-score [5]: 0.751 (inactive)
- z-score [6]: 1.05 (inactive)
- z-score [7]: -0.456 (inactive)
- z-score [8]: -0.527 (inactive)
- z-score [9]: -1.93
- composite z-score [10]: -0.02
- composite z-score [11]: 0.471 (inactive)
- composite z-score (XIP peptide (Xip251-270)): -0.615
- z-score [12]: 0.0359
- z-score [13]: -3.95 (inactive)
- z-score [14]: 0.998 (inactive)
- z-score [15]: 0.237 (inactive)

SMILES: [N-]=[N+]=Nc1ccccc1[C@H]1OC(c2ccc(OCCCO)cc2)=N[C@@]1(CCS(=O)(=O)c1ccccc1)C(=O)NCC(O)CO (stereo not given in full)
- z-score [1]: -0.14
- z-score [2]: -0.484 (inactive)
- z-score [3]: -0.0646 (inactive)
- composite z-score [4]: 1.01 (inactive)
- z-score [5]: 0.854 (inactive)
- z-score [6]: -0.129 (inactive)
- z-score [7]: -0.117 (inactive)
- z-score [8]: -0.878 (inactive)
- z-score [9]: -0.389
- composite z-score [10]: 0.0727
- composite z-score [11]: -0.193 (inactive)
- composite z-score (XIP peptide (Xip251-270)): 0.557
- z-score [12]: -1.81
- z-score [13]: -4.65 (inactive)
- z-score [14]: -0.0536 (inactive)
- z-score [15]: -0.22 (inactive)
